# Assay outcomes (PubChem BioAssay)
# Sampled rows, rich in hits. Any-hit rate of the full collection: about 3.4%.
# Gli-Sufu antag: Gli-Sufu pathway antagonism. 0.74% of 340,000 active. Sufu-KO-LIGHT fibroblasts, Gli luciferase reporter luminescence. inhibition, % at 5 µM. AID 588413;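 active = inhibition above about 55%, limit read from the data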;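 also: 0% = DMSO-treated cells and 100% = wells with medium but no cells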
# SMARCA2 act: increases SMARCA2 function in MMTV reporter cells | activation, % at 9.1 µM | 1% of 370,000 active | MG213 cells, MMTV-luciferase reporter, dexamethasone, overnight; in the data active = activation above about 7.8%;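 also: 0% = vehicle wells and 100% = reference activator wells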
# GalR3 antagonist: blocks the human galanin receptor 3; HEK293 GalR3-CNG cAMP membrane potential fluorescence; galR3 body fused to GalR1 C-terminus; inhibition, % at 3 µM; O60755; AID 651719; 0.44% of 360,000 active;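 active = inhibition above the screen-wide average plus 3 SD, cut at about 13% in these data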;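 also: forskolin and galanin both at EC90 stimulate the cells; cAMP rise reported by CNG channel membrane potential dye signal; 0% = forskolin plus galanin with DMSO and 100% = forskolin alone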
# FXN GAA850 act: activators of GAA850 frataxin (FXN) promoter. HEK293 lucGAA850 FXN promoter luciferase reporter, 24 h; percent of 10 µM SAHA response. activation, % at 6 µM. 0.56% of 360,000 active. AID 540364;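 active = activation above the average of all compounds screened plus 3 SD, cutoff fixed separately per campaign, cut at about 7.5% in these data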;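 also: 0% = DMSO wells and 100% = 10 µM SAHA wells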
# COUP-TFII inh: blocks human COUP-TFII nuclear receptor; 0.7% of 370,000 active; inhibition, % at 8.6 µM; AID 686940; HEK293T NGFI-A luciferase reporter, luminescence; P24468;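 active = inhibition above a per-plate cutoff, mean inhibition of test wells between control levels plus 3 SD, cut at about 38% in these data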;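 also: cells cotransfected with COUP-TFII expression vector driving the NGFI-A reporter; 0% = median of COUP-TF2 test wells and 100% = reporter-only cells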
# Target sequence (P24468 whole entry, looked up): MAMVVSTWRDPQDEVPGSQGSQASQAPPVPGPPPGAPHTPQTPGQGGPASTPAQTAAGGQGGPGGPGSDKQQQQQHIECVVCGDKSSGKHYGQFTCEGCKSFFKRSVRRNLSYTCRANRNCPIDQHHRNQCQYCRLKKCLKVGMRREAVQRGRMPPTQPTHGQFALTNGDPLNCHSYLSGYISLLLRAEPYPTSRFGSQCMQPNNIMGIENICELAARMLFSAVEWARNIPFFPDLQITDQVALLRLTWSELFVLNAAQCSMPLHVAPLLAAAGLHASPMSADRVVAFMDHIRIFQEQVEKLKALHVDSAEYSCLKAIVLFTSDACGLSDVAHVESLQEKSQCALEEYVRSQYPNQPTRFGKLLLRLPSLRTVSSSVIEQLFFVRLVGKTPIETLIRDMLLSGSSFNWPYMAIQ
# H9c2 protect: myocardial damage modulation in H9c2 cells. protection from H2O2 cell death, % at 20 µM. 0.63% of 360,000 active. H9c2 cardiomyocytes, H2O2 injury protection, ATPLite, 2 h. AID 588492;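 active = compounds giving at least 50% protection of heart cells from peroxide-induced death in the single-dose screen, raw or plate-pattern-corrected value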;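 also: 0% = DMSO wells with peroxide and 100% = DMSO wells without peroxide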
# Starred values were filed as active, the others as inactive; . = not tested or not shown.
SMILES,Gli-Sufu antag,SMARCA2 act,GalR3 antagonist,FXN GAA850 act,COUP-TFII inh,H9c2 protect
CCSc1ccccc1C(=O)NCc1ccc2c(c1)OCO2,5,4,-1,0,9,-3
O=C(C#Cc1ccccc1)c1ccccc1,.,-3,-2,9.3*,-24,-11
O=C(/C=C/NNC(=O)c1ccccc1)c1ccc(Br)cc1,-4,2,0,1,-25,59*
Cc1cc(C)c(C)c(S(=O)(=O)N2CCN(C(=O)CCc3nc4ccccc4c(=O)[nH]3)CC2)c1C,3,2,0,1,-8,70*
O=C(Cn1[nH]c(=O)c2ccccc2c1=O)OCC(=O)N1CCCc2ccccc21,9,-5,2,-1,-6,86*
c1ccc(-c2cn(-c3ccccc3)c3ncnc(N4CCCCC4)c23)cc1,21,-4,5,1,-4,5
Cc1cccc(C(=O)NCC(=O)N(C)Cc2nc3ccccc3c(=O)[nH]2)c1,2,-2,-2,2,-21,36
CCC(CC)C(=O)Nc1cc(C)c2c(=O)oc3ccccc3c2n1,13,0,3,0,1,71*
C[C@@H]1OCN(C)[C@H]2C[C@H]3c4[nH]c5cccc(-c6cccc(F)c6)c5c4CCN3C(=O)[C@@H]12,.,1,.,.,-17,.
O=C(NCc1ccco1)c1cnn2c(C(F)(F)F)cc(-c3cccs3)nc12,15,1,1,4,-8,65*
CCOc1ccc(CCn2c(-c3ccco3)nc3ccccc3c2=O)cc1OCC,5,-2,-4,-4,16,104*
CCn1c(O)c(/C=N/N=C2CCCC2)c2ccc(C3=NNC(=O)CC3)cc21,-5,2,-1,-1,-10,57*
COc1ccc2[nH]c(=O)c(CN(CCc3ccccc3)Cc3nnnn3CC3CCCO3)cc2c1 (stereo not drawn),34,0,-5,4,8,76*
COc1cc(OC)c2c(-c3cccc(-c4sccc4C(C)=O)c3)cc(=O)oc2c1,67*,-1,-6,-2,-8,-2
COc1ccc(C2C(C(=O)Nc3ccc(Cl)cc3)CCC(=O)N2c2ccc(OC)cc2)cc1 (stereo not drawn),.,-1,.,.,0,.
Cc1[nH]n2c(=O)c3c(nc2c1-c1ccc(Cl)cc1)CCC3,-106,.,.,-1,.,54*
CN1CCN(C(=S)c2ccc(-c3cccc(Cl)c3Cl)o2)CC1,-63,3,-1,7,-49,-3
O=C(OCC#CCSc1nnc(-c2cccc3ccccc23)o1)C1CCCC1,.,.,.,.,-17,.
CC1CCN(c2c(NCc3ccc(C(=O)N4CCN(C5CCCCC5)CC4)cc3)c(=O)c2=O)CC1,5,-1,4,0,18,1
COc1cc(Cl)cc(/C=C/c2ccc3cccc(O)c3n2)c1OC,10,-1,-8,1,-6,57*
O=c1c2ccccc2nc2c3ccccc3c(NCCO)nn12,-6,0,-1,2,-29,58*
COc1ccc(-n2c(CN3CCN(c4ccccn4)CC3)nc3ccc([N+](=O)[O-])cc3c2=O)c(OC)c1,8,4,-6,-1,-7,-1
O=C(CCc1nc2ccccc2c(=O)[nH]1)Nc1ccc(N2CCCCC2)cc1,4,-3,6,3,-47,50*
CC(C)C[C@H]1COc2cccc(F)c2S(=O)(=O)N1Cc1cn(Cc2ccc(F)cc2)nn1,.,1,.,.,-17,.
O=S(=O)(c1ccc(Cl)cc1)c1cc(O)ccc1O,-12,-3,-7,1,-10,56*
SMILES,Gli-Sufu antag,SMARCA2 act,GalR3 antagonist,FXN GAA850 act,COUP-TFII inh,H9c2 protect
COc1ccc(/C=N/NC(=O)C(=O)/C=C2\NC3(CCCC3)Cc3ccccc32)cc1,15,-6,-1,3,3,0
O=C1NC(=O)C(=CC=Cc2ccccc2)S1,.,-1,-6,1,-14,-9
C[C@@]12CCC3[C@@](CCC4[C@@]3(C)CCC[C@@]4(C)C(=O)N3CCCCC3)(CC1=O)C2 (stereo partly drawn),17,1,-8,1,1,-2
O=C(Nc1nc(-c2ccccn2)cs1)C1CC1,20,3,0,2,-39,24
O=C(NCCc1ccc(F)cc1)c1cccc(NC(=O)c2ccccc2)c1,-10,5,-4,2,-4,12
Cc1ccc(C(=O)/C=C/c2ccc(F)cc2)o1,-7,0,-6,5,-7,-21
Cn1c(-n2c(CCCN3C(=O)c4ccccc4C3=O)nc3ccccc3c2=O)nc2ccccc21,3,-1,-4,1,-17,101*
O=C(Nc1cc([N+](=O)[O-])ccc1O)c1cccc([N+](=O)[O-])c1,-23,-1,-8,1,24,-6
Cc1ccc(-n2c(Cl)c(Cl)nc(Cl)c2=O)cc1,11,.,.,-15,.,-32
CCCCN(C(=O)c1cc(-c2ccncc2)nc2ccccc12)c1c(N)n(CC(C)C)c(=O)[nH]c1=O,-3,7.9*,-3,2,9,5
COc1ccc(Cn2c(SCc3ccc(C)cc3)nc3cc(OC)c(OC)cc3c2=N)cc1Cl,30,9.2*,-6,3,6,-23
C/C(=N\NC(=O)c1nnn(-c2nonc2N)c1CN1CCCCC1)c1ccccc1O,13,-4,-8,3,21,63*
Cc1cccc(Nc2nc(N)nc(CCl)n2)c1C,81*,-12,2,-10,13,4
Cc1ccccc1OCCC(=O)Nc1ccccc1C(=O)NC1CC1,-4,-1,-3,1,15,-2
CCCCOc1ccc(C(=O)NCC(=O)N(C)Cc2nc3ccccc3c(=O)[nH]2)cc1,-9,0,-4,0,-3,54*
COc1ccc(Cn2c(=O)c3cccnc3n(Cc3ccc([N+](=O)[O-])cc3)c2=O)cc1,0,0,-6,3,3,37
Cc1nnc(C)n1/N=C/c1cc(Br)ccc1O,13,0,1,-1,0,66*
COc1ccnc(Oc2ccc(F)cc2)c1C(=O)N/C=N/OCc1ccc(F)cc1Cl,6,-1,1,0,26,28
COc1cc(NC(=O)CN2C(=O)COc3ccc(S(=O)(=O)N4CCCC4)cc32)cc(OC)c1,2,0,-7,2,9,-3
COc1ccc(N2CCN(C(=O)CC(C)S(=O)(=O)c3ccc4c(c3)NC(=O)CO4)CC2)cc1 (stereo not drawn),-18,-4,3,-2,-4,-7
CC(=O)O[C@H]1[C@@H](O)[C@H](O)[C@H](Oc2c(O)c(C)c3c4c2[C@@H](C)CC[C@@H]4[C@@H](C)C[C@@H]3C=C(C)C)O[C@H]1C,.,-1,-4,0,1,-9
O=C1CCCC2=C1C(c1cccs1)Nc1ccccc1N2 (stereo not drawn),-3,2,0,4,-5,8
Cc1cc(C(C)(C)C)cc(C)c1CCNC(=O)c1ccc[n+]([O-])c1,0,1,-6,-5,-31,2
O=C(C#Cc1ccccc1)c1ccc([N+](=O)[O-])cc1,24,2,-1,13*,-27,-24
